# The campaign covered roughly 2,300 compounds. About 790 (34%) were called active. No rule for the calls is given here. The list shows a part of the results. A call without a number means that no potency is given here. Potency and affinity values are given separately.
# Experiment: THP-1 cell cytotoxicity, dose response, cytotoxicity control for non-replicating M. tuberculosis project (AID 489025)
# Details: THP-1 cell viability; series mostly up to 40 µM
row,Structure (SMILES),outcome
1,CCOc1ccc(NC(=O)COC(=O)C2(C)CC2(Cl)Cl)c([N+](=O)[O-])c1 (configuration not stated),inactive
2,Cc1ccc(Sc2ncccc2N)cc1,inactive
3,O=C(NCCCN1CCOCC1)c1ccc(CSc2ccc(Cl)cc2)cc1,inactive
4,Cc1ccc2oc(=O)c3cc(C(=O)NCCCN4CCCCCC4)sc3c2c1,inactive
5,CC(=O)N1CCC(=NNC(=O)c2cccs2)CC1,inactive
6,Cc1cccc(CSc2nnc(-c3ccco3)o2)c1,inactive
7,C#CCSc1nnc(-c2ccc(O)cc2)o1,inactive
8,C#CCSc1nnc(-c2ccc([N+](=O)[O-])cc2)o1,inactive
9,CCOc1ccc(CC(=O)N2N=C(C)CC2(O)C(F)(F)F)cc1 (configuration not stated),inactive
10,O=C(CNC1CCCC1)Nc1ccc(N2CCCCCC2)cc1,inactive
11,COc1cc(N=c2ssnc2Cl)cc(OC)c1,inactive
12,N#Cc1ccc(N=c2ssnc2Cl)cc1,inactive
13,CC(=O)Nc1ccc(NC(=O)[C@@H]2CCCC[C@@H]2C(=O)O)cc1,inactive
14,CC(C)N=C1SC(CC(=O)Nc2ccccc2)C(=O)N1C(C)C (configuration not stated),inactive
15,CC(C)(C)c1ccc(C(=O)N2CCCC2)s1,inactive
16,CC1(C)OC(c2ccccc2)=C/C(=C\C=N\NC(=O)c2ccncc2)O1,inactive
17,Cc1ccc(NC(=O)CCSc2nnc(-c3ccco3)o2)cc1,inactive
18,O=C1/C(=C/c2ccco2)CCC1C1CCCC1 (configuration not stated),inactive
19,COc1ccc(CC(=O)Nc2nccs2)cc1OC,inactive
20,N/C(=N\OC(=O)c1cccc2ccccc12)c1cccnc1,inactive
21,O=C(Oc1ccc(/C=N/O)cc1)c1ccccc1Cl,inactive
22,Cc1ccc(-c2nnc(Cc3ccc([N+](=O)[O-])cc3)o2)cc1,inactive
23,O=[N+]([O-])c1ccc2nc(SCc3cn4ccccc4n3)[nH]c2c1,inactive
24,N/N=C(/Cc1nc2ccccc2[nH]1)c1ccc([N+](=O)[O-])cc1,inactive
25,O=C(Nc1nc2ccccc2[nH]1)c1cccc([N+](=O)[O-])c1,inactive

row,Structure (SMILES),outcome
1,Cc1ccc2cc3c(nc2c1)OCC3,inactive
2,Fc1ccc(N2CCN(Cc3nnc(-c4ccccc4)o3)CC2)cc1,inactive
3,O=C1CCCCC1Sc1nnc(-c2ccc3c(c2)OCO3)o1 (configuration not stated),inactive
4,O=C(COC(=O)c1ccccc1Cl)NCCC1=CCCCC1,inactive
5,Cc1ccc2c(C)ccc(O)c2n1,inactive
6,CN1C(=O)CC(N2CCC(c3nc4ccccc4s3)CC2)C1=O (configuration not stated),inactive
7,FC(F)(F)c1ccc(NCCc2ccccc2)nc1,inactive
8,CN(C)/C=C1/C(=O)N(c2ccc([N+](=O)[O-])cc2)N=C1c1ccccc1,inactive
9,Cc1cc(C)n2nc(N)c(N=Nc3ccccc3)c2n1,inactive
10,S=C1CN=C(c2ccccc2)c2cc(Cl)ccc2N1,inactive
11,CC(C)c1ccc(N2C(=O)CC(Sc3ncn[nH]3)C2=O)cc1 (configuration not stated),inactive
12,CCOC(=O)COn1c2c(c3c4no[n+]([O-])c4ccc31)CCCC2,inactive
13,CN(C)CCNc1c2c(c(C#N)c3nc4ccccc4n13)CCCC2,inactive
14,CC1=NN(c2ccccc2)C(=O)C1C(=O)c1ccccc1 (configuration not stated),inactive
15,Oc1ccccc1CN1CCCC(N2CCN(c3cccc(C(F)(F)F)c3)CC2)C1 (configuration not stated),inactive
16,N=C1/C(=C/c2ccc(OC(=O)c3ccco3)cc2)C(=O)N=C2SC=CN12,inactive
17,CCc1ccc(C2=C/C(=C/c3cccnc3)C(=O)O2)cc1,inactive
18,Cc1ccc(OCC(=O)OCc2c(C)noc2C)cc1C,inactive
19,CCOc1ccc(NC(=O)COc2ccc3c(c2)OCO3)cc1,inactive
20,O=C(COC(=O)c1ccccc1Br)Nc1ccccc1F,inactive
21,O=C(CCNc1ccc(Cl)cc1)c1cccs1,inactive
22,Cc1cc(NC(=O)c2cc([N+](=O)[O-])cc([N+](=O)[O-])c2)no1,inactive
23,Cc1occc1-c1nnc(-c2cc([N+](=O)[O-])cc([N+](=O)[O-])c2)o1,inactive
24,CCOC(=O)c1ccc(N=C(CC)c2c(O)n(C)c(=O)n(C)c2=O)cc1,inactive
25,O=C1OC(/C(=C\Nc2cc(Cl)ccc2O)[N+](=O)[O-])c2ccccc21 (configuration not stated),inactive

row,Structure (SMILES),outcome
1,COc1cccc2cc(-c3nc4ccccc4o3)c(=O)oc12,inactive
2,CS(=O)(=O)Cc1nc2ccccc2oc1=O,inactive
3,O=C(OCC(=O)N1CCCC1)c1cc(Br)ccc1Cl,inactive
4,CC12CC3CC(C)(C1)CC(C(=O)N1CCCC1)(C3)C2,inactive
5,CCOc1ccc(Cn2c(=O)oc3ccccc32)cc1,inactive
6,O=C(COc1ccccc1)NCCSCc1ccc(Cl)cc1,inactive
7,OC(COc1ccc2ccccc2c1Br)Cn1ccnc1 (configuration not stated),inactive
8,CCOC(=O)COc1ccc2c(c1)c(C(C)=O)c(C)n2Cc1ccccc1,inactive
9,OC(COc1ccccc1Cl)CN1CCN(CC(O)COc2ccccc2Cl)CC1 (configuration not stated),inactive
10,O=C(OCC#CCSc1nnc(-c2ccncc2)o1)c1cccs1,inactive
11,COc1ccc(COc2cccc(C=O)c2)cc1,inactive
12,CCCCn1c(=O)c(C(=O)Nc2nnc(C(C)C)s2)c(O)c2ccccc21,inactive
13,CCOC(=O)Cc1csc(NC(=O)COc2ccc3c(c2)CCC3)n1,inactive
14,CCCNC(=O)N1CCC(c2ccc3c(c2)OCO3)CC1,inactive
15,CCOC(=O)C1CCCc2c1[nH]c1c(C(N)=O)cccc21 (configuration not stated),inactive
16,O=C(OCC#CCSc1nc2ccccc2o1)c1ccco1,inactive
17,C/C(=N\O)c1cc(Cl)ccc1O,inactive
18,O=C(COC(=O)c1cc(Cl)ccc1O)c1ccc2c(c1)OCO2,inactive
19,CCOC(=O)COc1ccc2c(=O)cc(-c3ccccc3)oc2c1,inactive
20,CN(C)c1ccc(/C=C2\N=C(C(C)(C)C)OC2=O)cc1,inactive
21,O=C(OCc1cccc([N+](=O)[O-])c1)c1ccc2ccccc2n1,inactive
22,O=c1c2c([N+](=O)[O-])cc([N+](=O)[O-])cc2nc2ccccn12,inactive
23,CSc1ccc(CNc2ncc(-c3cccc([N+](=O)[O-])c3)n2C)cc1,inactive
24,N[C@@H](Cc1ccccc1)c1nnc(SC/C=C/c2ccccc2)o1,inactive
25,Cc1cccc(C(=O)Nc2nnc(-c3cccnc3)o2)c1,inactive

row,Structure (SMILES),outcome
1,O=C(Nc1nnc(-c2ccc3c(c2)CCCC3)o1)c1c(F)cccc1F,inactive
2,CCOc1ccccc1C(=O)OCC(=O)Nc1nnc(-c2ccccc2)o1,inactive
3,O=C(COc1ccccc1)Nc1nnc(-c2ccc3c(c2)CCCC3)o1,inactive
4,CCOc1ccc(-c2nnc(NC(=O)CCCOc3cccc(C)c3)o2)cc1,inactive
5,CCOc1ccc(C(=O)Nc2nnc(C3=COCCO3)o2)cc1,inactive
6,COc1ccc(C(=O)COC(=O)c2ccccc2O)c(OC)c1,inactive
7,O=Cc1ccc(OC2OCCOC2Oc2ccc(C=O)cc2)cc1 (configuration not stated),inactive
8,O=C(CCN1CCN(C/C=C/c2ccccc2)CC1)Nc1ccc(Cl)cc1,inactive
9,COc1ccccc1C(=O)OCC(=O)Nc1ccc(Cl)cn1,inactive
10,C=CCOC(=O)c1ccc(-n2cnc(C)n2)nc1,inactive
11,NC(=O)CN1CCN(C2CC(=O)N(CCc3ccccc3)C2=O)CC1 (configuration not stated),inactive
12,O=C(Nc1nnc(-c2ccc(Cl)cc2)o1)C1=COCCO1,inactive
13,COc1cccc(C(=O)OCC(=O)Nc2nnc(-c3ccccc3)o2)c1,inactive
14,O=C(Nc1nnc(-c2ccc(Cl)cc2)o1)c1cccc(N2C(=O)CCC2=O)c1,inactive
15,Cc1ccc(C(=O)Nc2nnc(-c3ccncc3)o2)cc1,inactive
16,O=C(COc1ccccc1)Nc1nnc(-c2ccc(Cl)cc2)o1,inactive
17,O=C(COC(=O)CC12CC3CC(CC(C3)C1)C2)Nc1cccnc1Cl,inactive
18,CCc1ccc(N=CC2=C(O)CC(c3ccco3)CC2=O)cc1 (configuration not stated),inactive
19,C(=C\c1ccccc1)/CSc1nc2ncccc2[nH]1,inactive
20,CCOC(=O)C1CCN(Cc2ccc(-c3ccccc3)cc2)CC1,inactive
21,CCOC(=O)C1CCCN(Cc2ccc(OCc3ccccc3)cc2)C1 (configuration not stated),inactive
22,CCOC(=O)c1ccc(COC(=O)c2ccc(-c3nnc(-c4ccccc4)o3)cc2)o1,inactive
23,CCC(=O)c1ccc(OCc2ccc(C(=O)OC)cc2)cc1,inactive
24,COc1ccccc1N=Cc1nc(-c2ccccc2)oc1OC(C)=O,inactive
25,CN(CCOCCOc1ccc(F)cc1)Cc1ccccc1,inactive

row,Structure (SMILES),outcome
1,Brc1ccc(OCCCCN2CCCCC2)cc1,inactive
2,Cc1ccc(NC(=O)ON=C2CCCC2)cc1,inactive
3,Cc1ccc(NC(=O)COc2ccccc2)cc1Cl,inactive
4,O=C(COc1ccc(Cl)cc1)Nc1ccc2[nH]ncc2c1,inactive
5,CCOc1ccccc1OC(=O)c1cc2ccccc2oc1=O,inactive
6,Cc1ccc(C(=O)NCCOc2cccc(C)c2)cc1,inactive
7,Cc1cccc(OCCCCc2c(C)n[nH]c2C)c1,inactive
8,CCCCOC(=O)c1ccc(OC(=O)c2cccnc2)cc1,inactive
9,COc1ccc(Cl)cc1N=Cc1c(O)c2ccccc2oc1=O,inactive
10,COc1ccc(OC(=O)c2cc3cc(Cl)ccc3oc2=O)cc1,inactive
11,Cc1ccc(NC(=O)CO/N=C/c2ccc(N(C)C)cc2)cc1,inactive
12,COc1ccc(CC(=O)OCC(=O)Nc2ccc(Br)cc2)cc1,inactive
13,O=C(COC(=O)c1ccc([N+](=O)[O-])s1)Nc1ccc(Cl)cn1,inactive
14,Cc1ccccc1C(=O)Nc1nnc(-c2ccco2)o1,inactive
15,Cc1cccc(NC(=O)COc2ccc(Br)cc2)n1,inactive
16,O=C(Nc1ccccc1F)c1ccc(Br)o1,inactive
17,O=C(Nc1nnc(-c2ccco2)o1)c1cccc2ccccc12,inactive
18,O=C(Nc1nnc(-c2ccc(Br)cc2)o1)c1ccco1,inactive
19,O=C(Nc1nnc(-c2ccc(Br)cc2)o1)C1=COCCO1,inactive
20,Cc1ccc(CCC(=O)Nc2ccccc2F)s1,inactive
21,Fc1ccc(COc2ccc(-c3nnco3)cc2)cc1,inactive
22,Cc1ccc(C(=O)OCC(=O)N2CCCCCC2)c(O)c1,inactive

# — PubChem BioAssay AID489025 (Southern Research Specialized Biocontainment Screening …, 2010)
